Records with an inconclusive call do not appear. The source made the active and inactive calls. The calls were made as follows: active = hit-call score of the fitted dose curve at least 0.9, where 1 is the maximum; inconclusive = response in the unintended direction; inactive = score below 0.9.
How the values were obtained:
[1] = Tanguay_ZF_120hpf_YSE_legacy: (Legacy) Oregon State University Tanguay Lab 120 Hour Post-fertilization zebrafish Assay for Yolk Sac Edema (AID 2283634)
Description: Tanguay_ZF_120hpf_legacy is a whole embryo, multiplexed endpoint assay using zebrafish larvae exposed for 120 hours post fertilization on a 96-well plate.Tanguay_ZF_120hpf_YSE_legacy is one of one assay component(s) measured or calculated from the Tanguay_ZF_120hpf_legacy assay. It is designed to make measurements of zebrafish development as detected with brightfield microscopy of developing zebrafish embryos.Data from the assay component Tanguay_ZF_120hpf_YSE_legacy was analyzed into 1 assay endpoints. This assay endpoint, Tanguay_ZF_120hpf_YSE_legacy, was analyzed in the positive analysis fitting direction relative to DMSO as the negative control and baseline of activity. […]
Zebrafish husbandry: Tropical 5D wild-type adult zebrafish were housed in at an approximate density of 1000 per 100 gallon tank at the Sinnhuber Aquatic Research Laboratory, Oregon State University, Corvallis, OR. […] At 24 hpf, embryos were assessed for photomotor response using a custom photomotor response analysis tool (PRAT) and for developmental toxicity endpoints (MO24: mortality at 24 hpf, DP: developmental progression, SM: spontaneous movement, and NC: notochord distortion). At 120 hpf, locomotor activity was measured using Viewpoint Zebralab and assessed for 18 endpoints. […] If mortality occurred for an embryo (at either 24 or 120 hpf), the non-mortality endpoints were not measured.

[2] = Tanguay_ZF_120hpf_AXIS_legacy: (Legacy) Oregon State University Tanguay Lab 120 Hour Post-fertilization zebrafish Assay for Body Axis Malformation (AID 2283635);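 also: potency for an increased fraction of larvae scored with body axis malformation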
Method in brief: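 Each dechorionated embryo was exposed alone from 6 hpf, with DMSO at 0.64% (vol/vol) and trimethyltin chloride 5 uM as positive control. Axis malformation was recorded at 120 hpf unless the embryo had died.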

[3] = Tanguay_ZF_120hpf_EYE_legacy: (Legacy) Oregon State University Tanguay Lab 120 Hour Post-fertilization zebrafish Assay for Eye Malformation (AID 2283636);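 also: binary presence or absence of eye malformation scored by brightfield in 120 hpf larvae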
Method in brief: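 Binary brightfield scoring of eye defects at 120 hpf after static exposure from 6 hpf of single pronase-dechorionated wild-type embryos (28C, 0.64% DMSO). Non-mortality endpoints omitted where embryos died; fit vs DMSO.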

[4] = Tanguay_ZF_120hpf_SNOU_legacy: (Legacy) Oregon State University Tanguay Lab 120 Hour Post-fertilization zebrafish Assay for Snout Malformation (AID 2283637)
Method in brief: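 Binary snout-malformation call at 120 hpf in wild-type 5D embryos, chorion removed by pronase, under static exposure from 6 hpf at 28C (0.64% DMSO). Embryos dying by 24 or 120 hpf excluded.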

[5] = Tanguay_ZF_120hpf_JAW_legacy: (Legacy) Oregon State University Tanguay Lab 120 Hour Post-fertilization zebrafish Assay for Jaw Malformation (AID 2283638)
Method in brief: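 Wild-type 5D embryos, chorion removed at 4 hpf, dosed singly from 6 hpf; 28C static, sealed, foil-covered, to 120 hpf. Endpoint: jaw defect yes/no (brightfield); mortality excludes scoring.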

[6] = Tanguay_ZF_120hpf_OTIC_legacy: (Legacy) Oregon State University Tanguay Lab 120 Hour Post-fertilization zebrafish Assay for Otic Vesicle Malformation (AID 2283639)
Method in brief: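 Wild-type zebrafish larvae, whole-embryo exposure from early stage to 120 hpf at 28C. Binary brightfield scoring of otic vesicle morphology, fitted in the positive direction against the DMSO baseline.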

[7] = Tanguay_ZF_120hpf_PE_legacy: (Legacy) Oregon State University Tanguay Lab 120 Hour Post-fertilization zebrafish Assay for Pericardial Edema (AID 2283640)
Method in brief: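 Zebrafish larvae are exposed from early development to 120 hpf at 28C, with 0.64% DMSO final. Each surviving larva receives a yes/no pericardial edema call by brightfield imaging, analysed relative to the DMSO baseline.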

[8] = Tanguay_ZF_120hpf_BRAI_legacy: (Legacy) Oregon State University Tanguay Lab 120 Hour Post-fertilization zebrafish Assay for Brain Malformation (AID 2283641)
Method in brief: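 Static exposure of staged wild-type embryos until 120 hpf, kept at 28C with light excluded and final DMSO of 0.64% (vol/vol). Presence or absence of brain malformation was noted under brightfield; mortality precluded scoring.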

[9] = Tanguay_ZF_120hpf_SOMI_legacy: (Legacy) Oregon State University Tanguay Lab 120 Hour Post-fertilization zebrafish Assay for Somite Malformation (AID 2283647)
Method in brief: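 Somitogenesis defects are recorded as binary calls in whole larvae at 120 hpf after continuous static chemical exposure starting at 6 hpf in dechorionated 5D embryos. DMSO serves as negative control and baseline.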

[10] = Tanguay_ZF_120hpf_PFIN_legacy: (Legacy) Oregon State University Tanguay Lab 120 Hour Post-fertilization zebrafish Assay for Pectoral Fin Malformation (AID 2283648);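 also: each larva judged yes or no for fin defect by brightfield with dead larvae skipped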
Method in brief: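 Pectoral fin malformation was recorded as a binary endpoint at 120 hpf in wild-type Tropical 5D larvae, which had been dechorionated and exposed statically from 6 hpf at 28C in 0.64% DMSO. Dead embryos were excluded.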

Measured: AC50

CS(=O)(=O)OCCCCOS(C)(=O)=O
active: [2] 38.7 µM
inactive: all other assays above

Reference: PubChem BioAssay (EPA / NIEHS)
